# Shown are actives, neighbours in structure and some others; about 2.2% of the full set was active somewhere.
# Hsp70 act = transcriptional activators of Hsp70. HeLa Hsp70 promoter luciferase reporter, luminescence; scaled: vehicle 0, proteasome-inhibitor control 100%. activation, % at 10 µM. 0.04% of 200,000 active. AID 1203;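 active = activation above the mean across all tested compounds plus 3 SD, cutoff set per campaign, cut at about 5.5% in these data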;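 also: 100% = MG132 at 30 µM as the positive control and 0% = DMSO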
# HIF activator = HIF pathway transcriptional activation. U2OS HRE-luciferase reporter, luminescence; normalized: DMSO 0%, desferrioxamine 100%. activation, % at 7.5 µM (by protocol). 0.32% of 300,000 active. AID 1910;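 active = mean activation of at least 10% of the iron chelator positive control signal, with at least half of replicates also reaching 10%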
# FXN GAA850 act = activators of GAA850 frataxin (FXN) promoter; HEK293 lucGAA850 FXN promoter luciferase reporter, 24 h; percent of 10 µM SAHA response; activation, % at 6 µM; 0.56% of 360,000 active; AID 540364;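 active = activation above the average of all compounds screened plus 3 SD, cutoff fixed separately per campaign, cut at about 7.5% in these data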;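 also: 0% = DMSO wells and 100% = 10 µM SAHA wells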
# GalR3 antagonist = human GalR3 antagonism; O60755; HEK293 GalR3-CNG cAMP membrane potential fluorescence; galR3 body fused to GalR1 C-terminus; inhibition, % at 3 µM; 0.44% of 360,000 active; AID 651719;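 active = inhibition above the screen-wide average plus 3 SD, cut at about 13% in these data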;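 also: forskolin and galanin both at EC90 stimulate the cells; cAMP rise reported by CNG channel membrane potential dye signal; 0% = forskolin plus galanin with DMSO and 100% = forskolin alone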
# Target sequence (O60755 1-299 limits assumed): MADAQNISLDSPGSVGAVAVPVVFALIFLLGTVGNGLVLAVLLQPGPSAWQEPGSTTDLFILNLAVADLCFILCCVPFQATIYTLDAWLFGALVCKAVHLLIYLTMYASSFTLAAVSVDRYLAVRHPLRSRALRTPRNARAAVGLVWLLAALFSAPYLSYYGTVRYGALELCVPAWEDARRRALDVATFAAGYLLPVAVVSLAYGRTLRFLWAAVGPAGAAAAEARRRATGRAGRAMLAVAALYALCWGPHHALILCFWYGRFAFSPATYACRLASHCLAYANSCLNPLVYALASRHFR
# SMARCA2 activ = activators of SMARCA2 function; MG213 cells, MMTV-luciferase reporter, dexamethasone, overnight; activation, % at 9.1 µM; 1% of 370,000 active; in the data active = activation above about 7.8%;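 also: 0% = vehicle wells and 100% = reference activator wells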
# GAA30 FXN cntr = counter-screen for GAA850 frataxin promoter activators: GAA30 promoter activation; shares compounds with FXN GAA850 act; HEK293 lucGAA30 FXN promoter luciferase, 24 h; DMSO = 0%, 5 µM ipriflavone = 100%; activation, % at 6 µM; 66% of 1,900 active; AID 588350;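 active = mean activation above the mean of solvent-only control wells plus 3 SD, cut at about 22% in these data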;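 also: counterscreen of GAA850 promoter hits where activity marks nonselective or luminescence artifacts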
# FXN GAA850 conf = confirmation of GAA850 frataxin (FXN) promoter activators; shares compounds with FXN GAA850 act; HEK293 lucGAA850 FXN promoter luciferase reporter, 24 h; 100% = activation by SAHA; activation, % at 6 µM; 86% of 1,900 active;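 active = mean activation above a set limit taken from the primary screen, cut at about 8% in these data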;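 also: 0% = DMSO wells and 100% = 10 µM SAHA wells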
# * marks the source's active call; other numbers are inactive results; . = no result given.
SMILES,Hsp70 act,HIF activator,FXN GAA850 act,GalR3 antagonist,SMARCA2 activ,GAA30 FXN cntr,FXN GAA850 conf
C=CCN1C(=O)[C@@H](CC(=O)NCc2ccc(C)o2)[C@]2(C(=O)OC)CCCCC=C12,.,.,.,.,2.3,.,.
COc1cc(C)ccc1OCc1cc(C(=O)N2CCC(c3ccc(F)cc3)C2)no1 (stereo not given),.,4.3,8.9*,0.1,7.0,117.3*,35.4*
O=C(C(Cc1ccccc1)NS(=O)(=O)c1cccc2cccnc12)N1CCc2ccccc21 (stereo not given),0.0,.,12.6*,1.9,0.7,23.9*,9.1*
Cc1cc(Cl)c2oc(C(=O)N3CCN(C(=O)c4ccco4)CC3)c(C)c2c1,.,4.2,9.8*,4.1,3.6,114.3*,39.6*
Cc1c(Cl)cccc1N=Cc1ccc([N+](=O)[O-])s1,0.1,2.4,9.2*,-5.5,2.9,5.5,6.1
CC(C)Oc1ccc(C2CC(=O)N(c3ccc(C(=O)O)cc3)C2=O)cc1 (stereo not given),0.3,-0.1,-0.9,-3.0,-0.4,.,.
COc1ccc(CCNC(=O)/C=C/c2ccco2)cc1OC,.,-0.4,4.4,-10.8,2.8,.,.
CCOC(=O)c1c(C)[nH]c(C(=O)COC(=O)CNC(=O)c2ccccc2Cl)c1C,-0.1,2.9,5.4,2.0,4.2,.,.
O=C(Nc1ccccc1O)c1ccc(NC(=O)C2CC2)cc1,.,57.8*,11.1*,-3.5,1.6,128.1*,64.0*
Fc1ccccc1Nc1nc2ccccc2n2nnnc12,-0.1,3.4,8.2*,2.6,5.6,105.7*,42.0*
O=C(c1ccc(C23CC4CC(CC(C4)C2)C3)o1)N1CCOCC1,0.1,0.0,9.7*,-3.9,0.4,33.9*,21.9*
C=CCOC(=O)N[C@H](c1ccc(-c2ccccc2)cc1)[C@H](C)/C=C/CC(=O)OC,.,.,.,.,-4.5,.,.
CCC(c1nc2ccccc2[nH]1)n1c(=O)c(-c2ccco2)nc2ccccc21 (stereo not given),.,.,.,0.2,-2.5,.,.
O=C(COC(=O)CNS(=O)(=O)c1ccc2ccccc2c1)Nc1ccc2c(c1)OCO2,-0.2,-8.6,2.5,0.8,-3.2,.,.
COc1ccc(C2CC(c3ccc(OC)c(OC)c3)=NN2S(C)(=O)=O)cc1 (stereo not given),.,2.3,8.2*,-3.6,3.5,105.0*,39.7*
C#CCCN([C@H](C(=O)OC)C(C)C)S(=O)(=O)c1ccccc1Br,.,.,.,.,-4.3,.,.
COC(=O)c1ccc(S(=O)(=O)N2CCC(NC(=O)Cc3ccccc3)CC2)cc1,.,.,.,.,-2.6,.,.
O=C(NCCc1c[nH]c2ccccc12)c1c(Cl)nc2sccn12,-0.3,0.9,7.7*,-3.1,3.5,46.0*,22.9*
Clc1ccc(OCc2nc(-c3ccccn3)no2)c(Br)c1,0.0,-1.1,-2.5,-0.3,6.4,.,.
N/C(=N\N=C\c1cccc(O)c1)c1nonc1N,0.0,0.1,7.9*,-6.4,-1.0,128.3*,20.6*
COCCCN1C(=O)[C@H](CC(=O)NCc2cccc3ccccc23)[C@]2(C(=O)OC)CCCCC=C12,.,.,.,.,-2.5,.,.
CS(=O)(=O)N[C@@H]1C[C@@H]2O[C@@H](CO)CC[C@@H]2O[C@@H]1CCc1ccc(-c2ccccc2F)cc1,.,.,.,.,-4.4,.,.
c1coc(CNc2nc(-c3ccncc3)cs2)c1,-0.3,3.1,4.4,-2.5,2.2,.,.
Cc1ccc(O)c(N/C=C/C(=O)c2ccc(F)cc2)c1,.,1.5,10.7*,-8.0,5.5,19.3,25.4*
c1ccc(CSc2nc3ccccc3[nH]2)cc1,.,2.4,7.9*,-1.6,2.1,91.2*,29.2*
SMILES,Hsp70 act,HIF activator,FXN GAA850 act,GalR3 antagonist,SMARCA2 activ,GAA30 FXN cntr,FXN GAA850 conf
Cc1ccc(S(=O)(=O)N2CCCC2C(=O)N2CCN(c3ccccc3)CC2)cc1C (stereo not given),.,.,.,.,6.1,.,.
O=C(Nc1cccc2c1C(=O)NC2=O)c1cccc(N2C(=O)CCC2=O)c1,0.0,0.1,2.0,3.5,-2.4,.,.
CN(C)[C@@H]1CCN(c2ccc3c(c2)OCCCN(C2CC2)S3(=O)=O)C1,.,.,.,.,0.1,.,.
Cc1ccc(N=Nc2c(O)n(CN3CCOCC3)c3ccccc23)cc1,1.4,3.8,7.7*,.,.,135.0*,50.2*
CC(C)CN1C(=O)[C@]2(CC(=O)N(C)C2c2ccccc2)c2cc(-n3cc(C4=CCCCC4)nn3)ccc21 (stereo not given in full),.,.,.,.,-4.3,.,.
COC(=O)c1ccc(NS(=O)(=O)c2c(C)nc3sccn3c2=O)cc1,.,.,0.8,8.0,-0.7,.,.
Cc1nnc(C)n1N=Cc1ccc(Cl)c([N+](=O)[O-])c1,.,.,.,.,0.3,.,.
CCCOc1ccc(C(=O)Nc2ccc(CN3CCOCC3)cc2)cc1,.,-15.5,1.5,-5.8,-1.0,.,.
CCOC(=O)c1c(CSC(=N)N)n(-c2ccc(C)cc2)c2cc(Br)c(OC(C)=O)cc12,-0.2,0.6,12.5*,-11.3,-0.9,-10.2,38.0*
CCOC(=O)c1cccc(-c2cc(C(C)=O)c3n(c2=O)CCC3)c1,.,.,.,.,-2.1,.,.
O=C(Cc1nc2ccccc2[nH]c1=O)c1ccccc1,0.4,4.8,8.8*,1.0,-0.7,140.4*,52.5*
NC1(C(=O)O)CSSC1,.,.,9.8*,-6.2,1.4,-20.4,24.9*
N#CC(c1ccccc1)(c1ncc(C(F)(F)F)cc1Cl)N1CCOCC1 (stereo not given),0.9,-0.2,11.4*,-3.1,-0.3,26.0*,9.1*
COCCCN1C(=O)[C@H](CC(=O)N2CCCCC2)[C@]2(C(=O)OC)CCCCC=C12,.,.,.,.,1.9,.,.
CCn1c(-c2ccccc2)csc1=Nc1ccc(O)cc1,0.2,-0.3,9.3*,-5.6,1.4,99.4*,36.7*
Cc1cc(Cl)c2oc(C(=O)N(C)C3CCOC3)c(C)c2c1 (stereo not given),.,2.1,9.8*,7.7,2.0,98.0*,37.5*
Cc1ccn2c(Nc3ccccc3)c(-c3ccccn3)nc2c1,-0.2,8.6,1.9,2.6,-6.4,.,.
O=C(COc1ccc(Cl)cc1[N+](=O)[O-])NC1CCCCC1,0.1,2.7,8.1*,-5.4,0.1,85.1*,28.6*
COc1cc2c(c(Br)c1N)-c1cc(Br)c(N)cc1C2=O,.,.,11.4*,-4.7,4.9,90.8*,45.9*
COc1ccc(/C=N/Nc2ncnc(Cl)c2N)cc1OC,-0.4,0.6,4.2,-0.6,-2.0,.,.
Cc1ccc(C)c(OCc2cc(C(=O)N3CC[C@@H]4CCCC[C@H]4C3)no2)c1,.,2.5,3.9,-2.6,1.3,.,.
O=C1Nc2ccc(Br)cc2/C1=C/C(=O)c1ccccc1,.,.,11.3*,-3.1,-0.8,-7.9,16.6*
CCN(CC)S(=O)(=O)c1ccc(Nc2nc3ccccc3n3nnnc23)cc1,-0.2,1.6,7.8*,0.6,4.4,90.4*,35.9*
COC(=O)c1ccccc1NC(=O)NCC1CCN(Cc2ccc(OC)cc2)CC1,.,.,.,.,-2.5,.,.
COc1ccccc1-c1nc(NC(C)=O)n[nH]1,0.9,-0.2,.,2.8,0.4,.,.
